# Data taken from PubChem BioAssay AID1159580 (chemical genetic matrix, 2015).
# Screen size: about 5,500 compounds; about 2,000 (36%) were called active. Roughly 18% stayed inconclusive and do not appear here. The list shows a part of the results. Unmarked numbers belong to inactive results. Rule as the data show it: active = normalized growth mostly below about 0.91 (no sharp cut-off); inconclusive = no clear call, values can overlap the other calls; inactive = mostly above about 0.92.
# Experiment: chemical genetic growth profiling, strain panel (AID 1159580);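 also: tested at 20 µM; growth read once vehicle control cultures reached saturation at 30 °C; 1 = growth at the plate median or of vehicle wells; lower values mean less growth of the strain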
# Conditions: S. cerevisiae deletion strains, growth OD
# [1] = locus YAR019C, strain CDC15, stronger effect = lower value
# [2] = locus YBL105C, strain PKC1, stronger effect = lower value
# [3] = locus YBR135W, strain CKS1, stronger effect = lower value
# [4] = locus YBR136W, strain MEC1, stronger effect = lower value
# [5] = locus YBR160W, strain CDC28, stronger effect = lower value
# [6] = locus YDL017W, strain CDC7, stronger effect = lower value
# [7] = locus YDL028C, strain MPS1, stronger effect = lower value
# [8] = locus YDL101C, strain DUN1, stronger effect = lower value
# [9] = locus YDL108W, strain KIN28, stronger effect = lower value
# [10] = locus YDL132W, strain cdc53, stronger effect = lower value
# [11] = locus YDL214C, strain PRR2, stronger effect = lower value
# [12] = locus YDR052C, strain DBF4, stronger effect = lower value
# [13] = locus YDR054C, strain cdc34, stronger effect = lower value
# [14] = locus YDR226W, strain ADK1, stronger effect = lower value
# [15] = locus YDR477W, strain SNF1, stronger effect = lower value
# [16] = locus YER123W, strain YCK3, stronger effect = lower value
# [17] = locus YER133W, strain GLC7, stronger effect = lower value
# [18] = locus YFL009W, strain cdc4, stronger effect = lower value
# [19] = locus YFL029C, strain CAK1, stronger effect = lower value
# [20] = locus YFR003C, strain YPI1, stronger effect = lower value
# [21] = locus YFR019W, strain FAB1, stronger effect = lower value
# [22] = locus YFR028C, strain CDC14, stronger effect = lower value
# [23] = locus YGR040W, strain KSS1, stronger effect = lower value
# [24] = locus YGR052W, strain FMP48, stronger effect = lower value
# [25] = locus YGR092W, strain DBF2, stronger effect = lower value
# [26] = locus YHR030C, strain SLT2, stronger effect = lower value
# [27] = locus YHR079C, strain IRE1, stronger effect = lower value
# [28] = locus YHR082C, strain KSP1, stronger effect = lower value
# [29] = locus YHR205W, strain SCH9, stronger effect = lower value
# [30] = locus YIL147C, strain SLN1, stronger effect = lower value
# [31] = locus YJL095W, strain BCK1, stronger effect = lower value
# [32] = locus YJL128C, strain PBS2, stronger effect = lower value
# [33] = locus YJL157C, strain FAR1, stronger effect = lower value
# [34] = locus YJR016C, strain ILV3, stronger effect = lower value
# [35] = locus YJR066W, strain TOR1 (second series), stronger effect = lower value
# [36] = locus YJR066W, strain TOR1, stronger effect = lower value
# [37] = locus YKL048C, strain ELM1, stronger effect = lower value
# [38] = locus YKL067W, strain YNK1, stronger effect = lower value
# [39] = locus YKL101W, strain HSL1, stronger effect = lower value
# [40] = locus YKL193C, strain SDS22, stronger effect = lower value
# [41] = locus YKL203C, strain TOR2, stronger effect = lower value
# [42] = locus YLR113W, strain HOG1, stronger effect = lower value
# [43] = locus YLR133W, strain CKI1, stronger effect = lower value
# [44] = locus YLR403W, strain SFP1, stronger effect = lower value
# [45] = locus YML070W, strain DAK1, stronger effect = lower value
# [46] = locus YMR001C, strain CDC5, stronger effect = lower value
# [47] = locus YMR205C, strain PFK2 (second series), stronger effect = lower value
# [48] = locus YMR277W, strain FCP1, stronger effect = lower value
# [49] = locus YNL006W, strain LST8, stronger effect = lower value
# [50] = locus YNL020C, strain ARK1, stronger effect = lower value
# [51] = locus YNL161W, strain CBK1, stronger effect = lower value
# [52] = locus YNL183C, strain NPR1, stronger effect = lower value
# [53] = locus YNL207W, strain RIO2, stronger effect = lower value
# [54] = locus YNL222W, strain SSU72, stronger effect = lower value
# [55] = locus YNL307C, strain MCK1 (second series), stronger effect = lower value
# [56] = locus YOL078W, strain AVO1, stronger effect = lower value
# [57] = locus YOL136C, strain PFK27, stronger effect = lower value
# [58] = locus YOR061W, strain CKA2, stronger effect = lower value
# [59] = locus YOR119C, strain RIO1, stronger effect = lower value
# [60] = locus YOR231W, strain MKK1, stronger effect = lower value
# [61] = locus YOR329C, strain SCD5, stronger effect = lower value
# [62] = locus YPL031C, strain PHO85, stronger effect = lower value
# [63] = locus YPL153C, strain RAD53, stronger effect = lower value
# [64] = locus YPL204W, strain HRR25, stronger effect = lower value
# [65] = locus YPL209C, strain IPL1, stronger effect = lower value
# [66] = locus YPL256C, strain CLN2, stronger effect = lower value
# [67] = locus YPR025C, strain CCL1, stronger effect = lower value
# [68] = locus YPR106W, strain ISR1, stronger effect = lower value
# [69] = locus YPR111W, strain DBF20, stronger effect = lower value
# [70] = strain NNK1, stronger effect = lower value
# [71] = strain TSCII, stronger effect = lower value
structure (smiles),measurement,setting,value
CC(=O)c1ccc(Sc2ccccc2)c([N+](=O)[O-])c1,normalized growth,[1],0.877 (active)
same,normalized growth,[2],0.878 (active)
same,normalized growth,[3],0.864 (active)
same,normalized growth,[4],0.874 (active)
same,normalized growth,[5],0.876 (active)
same,normalized growth,[6],0.879 (active)
same,normalized growth,[7],0.885 (active)
same,normalized growth,[8],0.873 (active)
same,normalized growth,[9],0.876 (active)
same,normalized growth,[10],0.87 (active)
same,normalized growth,[11],0.792
same,normalized growth,[12],0.898 (active)
same,normalized growth,[13],0.845 (active)
same,normalized growth,[14],0.857 (active)
same,normalized growth,[15],0.788
same,normalized growth,[16],0.799
same,normalized growth,[17],0.874
same,normalized growth,[18],0.868 (active)
same,normalized growth,[19],0.87 (active)
same,normalized growth,[20],0.874 (active)
same,normalized growth,[21],0.88
same,normalized growth,[22],0.865 (active)
same,normalized growth,[23],0.78
same,normalized growth,[24],0.784
same,normalized growth,[25],0.387 (active)
same,normalized growth,[26],0.75 (active)
same,normalized growth,[27],0.813
same,normalized growth,[28],0.859
same,normalized growth,[29],0.773
same,normalized growth,[30],0.875 (active)
same,normalized growth,[31],0.756
same,normalized growth,[32],0.778 (active)
same,normalized growth,[33],0.818
same,normalized growth,[34],0.882 (active)
same,normalized growth,[35],0.823
same,normalized growth,[36],0.811
same,normalized growth,[37],0.753 (active)
same,normalized growth,[38],0.788
same,normalized growth,[39],0.753
same,normalized growth,[40],0.869 (active)
same,normalized growth,[41],0.814
same,normalized growth,[42],0.698 (active)
same,normalized growth,[43],0.79
same,normalized growth,[44],0.756
same,normalized growth,[45],0.809
same,normalized growth,[46],0.858 (active)
same,normalized growth,[47],0.772
same,normalized growth,[48],0.859 (active)
same,normalized growth,[49],0.855 (active)
same,normalized growth,[50],0.803
same,normalized growth,[51],0.869 (active)
same,normalized growth,[52],0.798
same,normalized growth,[53],0.861 (active)
same,normalized growth,[54],0.876 (active)
same,normalized growth,[55],0.772
same,normalized growth,[56],0.861 (active)
same,normalized growth,[57],0.772
same,normalized growth,[58],0.815
same,normalized growth,[59],0.835
same,normalized growth,[60],0.788
same,normalized growth,[61],0.881 (active)
same,normalized growth,[62],0.785
same,normalized growth,[63],0.79
same,normalized growth,[64],0.773
same,normalized growth,[65],0.872 (active)
same,normalized growth,[66],0.782 (active)
same,normalized growth,[67],0.884 (active)
same,normalized growth,[68],0.866 (active)
same,normalized growth,[69],0.838 (active)
same,normalized growth,[70],0.853 (active)
same,normalized growth,[71],0.86 (active)
O=[N+]([O-])c1ccc(Sc2ccccc2)c([N+](=O)[O-])c1,normalized growth,[1],0.862 (active)
same,normalized growth,[2],0.894 (active)
same,normalized growth,[3],0.874 (active)
same,normalized growth,[4],0.884 (active)
same,normalized growth,[5],0.896 (active)
same,normalized growth,[6],0.89 (active)
same,normalized growth,[7],0.888 (active)
same,normalized growth,[8],0.876 (active)
same,normalized growth,[9],0.88 (active)
same,normalized growth,[10],0.867 (active)
same,normalized growth,[11],0.695 (active)
same,normalized growth,[12],0.913
same,normalized growth,[13],0.83 (active)
same,normalized growth,[14],0.858 (active)
same,normalized growth,[15],0.75
same,normalized growth,[16],0.685
same,normalized growth,[17],0.803
same,normalized growth,[18],0.847 (active)
same,normalized growth,[19],0.866 (active)
same,normalized growth,[20],0.886 (active)
same,normalized growth,[21],0.84
same,normalized growth,[22],0.899
same,normalized growth,[23],0.784
same,normalized growth,[24],0.706
same,normalized growth,[25],0.271 (active)
same,normalized growth,[26],0.492 (active)
same,normalized growth,[27],0.655
same,normalized growth,[28],0.719
same,normalized growth,[29],0.522 (active)
same,normalized growth,[30],0.885 (active)
same,normalized growth,[31],0.673
same,normalized growth,[32],0.757 (active)
same,normalized growth,[33],0.748
same,normalized growth,[34],0.877 (active)
same,normalized growth,[35],0.756
same,normalized growth,[36],0.748
same,normalized growth,[37],0.71 (active)
same,normalized growth,[38],0.691 (active)
same,normalized growth,[39],0.662 (active)
same,normalized growth,[40],0.876 (active)
same,normalized growth,[41],0.785
same,normalized growth,[42],0.396 (active)
same,normalized growth,[43],0.717 (active)
same,normalized growth,[44],0.758
same,normalized growth,[45],0.689
same,normalized growth,[46],0.868 (active)
same,normalized growth,[47],0.678 (active)
same,normalized growth,[48],0.868 (active)
same,normalized growth,[49],0.87 (active)
same,normalized growth,[50],0.733
same,normalized growth,[51],0.864 (active)
same,normalized growth,[52],0.708
same,normalized growth,[53],0.859 (active)
same,normalized growth,[54],0.88 (active)
same,normalized growth,[55],0.704
same,normalized growth,[56],0.867 (active)
same,normalized growth,[57],0.65 (active)
same,normalized growth,[58],0.768
same,normalized growth,[59],0.806
same,normalized growth,[60],0.64
same,normalized growth,[61],0.884 (active)
same,normalized growth,[62],0.73
same,normalized growth,[63],0.723
same,normalized growth,[64],0.727
same,normalized growth,[65],0.883 (active)
same,normalized growth,[66],0.428 (active)
same,normalized growth,[67],0.893 (active)
same,normalized growth,[68],0.849 (active)
same,normalized growth,[69],0.812 (active)
same,normalized growth,[70],0.796 (active)
same,normalized growth,[71],0.853 (active)
